# Assay outcomes (PubChem)
# The sample as a whole holds a higher share of hits than the screen did.
# NOMO-1 viab: STK33 inhibitor candidate reducing NOMO-1 cell viability | NOMO-1 AML viability, CellTiter-Glo luminescence, 72 h | inhibition, % (no concentration beside the values) | actives 7.5% (n = 37,000) | AID 2330; in the data active = inhibition above about 80%; inconclusive = no clear call, values can overlap the other calls
# ROS inducer: raises reactive oxygen species in U2OS cancer cells | U2OS ROS induction, H2DCF-DA fluorescence | actives 2% (n = 46,000) | ROS induction (% of piperlongumine), % at 10 µM; in the data active = ROS induction above about 79%, passing the limit was not always enough; inconclusive = no clear call, values can overlap the other calls;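 also: 0% = DMSO vehicle median and 100% = reference compound median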
# Starred values were filed as active, the others as inactive; ? = inconclusive; nt = not tested or not shown.
SMILES,NOMO-1 viab,ROS inducer
C[C@@H]1CN([C@@H](C)CO)C(=O)c2cc(NC(=O)Nc3ccc4c(c3)OCO4)ccc2O[C@H]1CN(C)Cc1ccc(C(=O)O)cc1,19.8,-9.8
C[C@H]1CN([C@@H](C)CO)C(=O)c2cccc(NC(=O)Nc3ccccc3)c2O[C@H]1CN(C)C,15.8,30.4
O=C(C/C(=C1/CCc2ccccc2C1=O)c1ccccc1)c1ccccc1,114.9*,11.8
O=C(Nc1ccc([N+](=O)[O-])cc1Cl)c1cc(Cl)ccc1O,120.1*,-8.3
C=CCNC(=O)[C@@H]1[C@H]2C(=O)O[C@H](c3ccccc3)[C@H](c3ccccc3)N2[C@H](c2ccc(OCCO)cc2)[C@@]12C(=O)N(C(=O)OCCOC)c1ccc(C#Cc3ccc(OC)cc3)cc12,nt,9.1
COc1c(-c2coc3cc4c(cc3c2=O)CC(O)C(C)(C)O4)ccc2c1C=CC(C)(C)O2 (stereo not drawn),101.5*,21.8
C[C@@H]1CN([C@H](C)CO)C(=O)c2cc(NC(=O)CCCN(C)C)ccc2O[C@@H]1CN(C)CC1CCCCC1,10.8,3.1
COc1ccc(S(=O)(=O)Nc2ccc3c(c2)C(=O)N([C@H](C)CO)C[C@H](C)[C@@H](CN(C)Cc2ccc(Cl)c(Cl)c2)O3)cc1,50.7,23.4
CCOC(=O)c1c(NC(=O)c2ccc(C)c(S(=O)(=O)N3CCOCC3)c2)sc2c1CCC2,13.5,-0.8
C[C@H](CO)N1C[C@H](C)[C@H](CN(C)C(=O)Nc2ccc(F)cc2)Oc2ccc(NS(=O)(=O)c3ccc(Cl)cc3)cc2CC1=O,29.1,88.8*
C[C@H]1CN([C@@H](C)CO)C(=O)Cc2cc(NC(=O)NC3CCCCC3)ccc2O[C@H]1CN(C)S(=O)(=O)c1cn(C)cn1,-13.2,14.3
COc1ccc(C(C)C)cc1S(=O)(=O)n1nnc2ccccc21,-2.4,-15.9
C[C@@H]1CN([C@H](C)CO)C(=O)c2cc(NS(=O)(=O)c3ccc(Cl)cc3)ccc2O[C@@H]1CN(C)Cc1ccccc1,87.3*,-6.6
CC(C)NC(=O)Nc1ccc2c(c1)CC(=O)N([C@@H](C)CO)C[C@H](C)[C@@H](CN(C)Cc1ccc(C(F)(F)F)cc1)O2,11.9,8.6
O=C(OCc1cccc(C(=O)c2ccccc2)c1)c1ccc(NC(=O)c2ccco2)cc1,27.4,nt
C[C@@H]1CN([C@H](C)CO)C(=O)c2cccc(NC(=O)c3ccncc3)c2O[C@H]1CN(C)Cc1ccc(Cl)c(Cl)c1,58.4,13.0
COc1ccc(NC(=O)Nc2ccc3c(c2)C(=O)N([C@H](C)CO)C[C@H](C)[C@@H](CN(C)Cc2ccc(Cl)c(Cl)c2)O3)cc1,27.6,14.4
Cc1ccc(S(=O)(=O)Nc2ccc3c(c2)C(=O)N([C@H](C)CO)C[C@@H](C)[C@H](CN(C)C)O3)cc1,19.0,-5.7
COc1ccc(NC(=O)N(C)C[C@H]2Oc3c(NC(=O)Nc4ccc(C(F)(F)F)cc4)cccc3C(=O)N([C@H](C)CO)C[C@@H]2C)cc1,102.6*,-1.4
COc1cc(NC(=O)Cn2nc(C(F)(F)F)cc2C)cc([N+](=O)[O-])c1,9.4,nt
COc1ccc(NC(=O)Nc2ccc3c(c2)C(=O)N([C@@H](C)CO)C[C@@H](C)[C@H](CN(C)Cc2ccccc2)O3)cc1,5.8,-12.5
C[C@H](CO)N1C[C@H](C)[C@H](CN(C)C(=O)Nc2ccccc2)Oc2c(NC(=O)CCCCCC(=O)Nc3ccccc3N)cccc2C1=O,4.6,22.2
C[C@@H]1CN([C@H](C)CO)C(=O)c2cccc(N(C)C)c2O[C@@H]1CN(C)Cc1ccc(-c2ccccc2)cc1,24.9,-3.0
C[C@@H]1CN([C@H](C)CO)C(=O)c2cc(NC(=O)Nc3ccccc3)ccc2O[C@H]1CN(C)S(=O)(=O)c1cccs1,1.7,-5.4
C[C@@H]1CN([C@H](C)CO)C(=O)c2cc(NS(=O)(=O)c3cn(C)cn3)ccc2O[C@H]1CN(C)C(=O)Nc1ccc2c(c1)OCO2,11.2,-5.7
SMILES,NOMO-1 viab,ROS inducer
Cc1cc(C(=O)Nc2cccc3c2O[C@H](CN(C)Cc2ccc(Oc4ccccc4)cc2)[C@@H](C)CN([C@H](C)CO)C3=O)n(C)n1,111.1*,171.6*
CC(C)NC(=O)Nc1cccc2c1O[C@H](CN(C)Cc1ccc(Oc3ccccc3)cc1)[C@@H](C)CN([C@H](C)CO)C2=O,88.8*,73.5
COC(=O)/C(=C/c1ccc2c(c1)OCO2)NC(=O)c1ccc(C(C)(C)C)cc1,nt,-3.4
C[C@H](CO)N1C[C@H](C)[C@H](CN(C)C(=O)Nc2ccc(F)cc2)Oc2ncc(/C=C/c3ccccc3)cc2C1=O,nt,89.9*
COc1ccc(NC(=O)c2oc3ccccc3c2NC(=O)c2ccccc2)cc1,nt,43.7
C[C@@H]1CCCCO[C@H](CN(C)S(=O)(=O)c2ccc(F)cc2)[C@@H](C)CN([C@H](C)CO)C(=O)c2cc(NS(=O)(=O)c3ccc(F)cc3)ccc2O1,24.1,36.6
C=CCNC(=O)[C@H]1[C@@H]2C(=O)O[C@@H](c3ccccc3)[C@@H](c3ccccc3)N2[C@@H](c2ccc(OCCO)cc2)[C@]12C(=O)Nc1ccc(C#CC3(O)CCCCCC3)cc12,nt,49.0
CNC(=O)CSCc1ccc(Br)cc1,18.4,-8.6
C[C@H](CO)N1C[C@H](C)[C@H](CN(C)CC2CC2)Oc2ccc(NS(=O)(=O)c3ccc(F)cc3)cc2C1=O,22.6,-6.3
C[C@@H]1CCCCO[C@H](CN(C)S(=O)(=O)c2ccc(F)cc2)[C@@H](C)CN([C@H](C)CO)C(=O)c2cc(NS(=O)(=O)c3ccc(Cl)cc3)ccc2O1,67.0,38.0
COc1ccc(NC(=O)Nc2cccc3c2O[C@@H](CN(C)C(=O)NC(C)C)[C@@H](C)CN([C@@H](C)CO)C3=O)cc1,-2.2,-6.9
COc1ccc(NC(=O)N(C)C[C@@H]2Oc3ccc(NS(C)(=O)=O)cc3CC(=O)N([C@@H](C)CO)C[C@@H]2C)cc1,-2.9,-3.5
CCOC(=O)CSc1n[nH]c(CN2c3ccccc3Sc3ccccc32)n1,116.7*,-1.2
CC(C)(C)c1cc(C(=O)NN)no1,nt,-24.5
CCCN(CCC)S(=O)(=O)c1ccc(C(=O)Nc2cccc(SC)c2)cc1,?,-2.9
C[C@@H]1CN([C@H](C)CO)C(=O)Cc2cc(NC(=O)NC3CCCCC3)ccc2O[C@H]1CN(C)Cc1ccc(C(=O)Nc2ccccc2N)cc1,16.2,-0.4
C=C[C@@]12COC(=O)C(=C)C1[C@@H](O)[C@H](C(=C)C(=O)OC)[C@@H](OC(=O)C(=C)CO)C2 (stereo partly drawn),115.7*,?
N#CC(C(=O)c1ccccc1Cl)=C1SCCCS1,114.4*,62.9
CCCCn1nnc2c(=O)oc3ccccc3c21,nt,187.2*
C[C@@H]1CN([C@@H](C)CO)C(=O)c2cccc(NC(=O)Nc3ccc(C(F)(F)F)cc3)c2O[C@H]1CN(C)C(=O)NC1CCCCC1,73.3,18.0
COc1ccc(NC(=O)Nc2cccc3c2O[C@H](CN(C)Cc2ccc(Oc4ccccc4)cc2)[C@H](C)CN([C@H](C)CO)C3=O)cc1,43.9,10.9
CCOC(=O)c1cnc2ccc(OCC)cc2c1N(C)Cc1ccccc1,96.5*,139.4*
